Screens: PubChem, several laboratories
Myeloid diff 2: myeloid differentiation induction | ER-HoxA9 myeloid progenitors, lysozyme-GFP differentiation, flow cytometry | calls only at 10 µM | 360,000 tested, 1% active | AID 624256;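 active = normalized GFP-positive differentiation at or above the plate's own cutoff, the solvent-only control mean plus 3 SD; inconclusive = no clear call, values can overlap the other calls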;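 also: cells exposed to compound for four days before flow analysis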
M1 PAM: positive allosteric modulators of human M1 muscarinic receptor. AID 588819. P11229. CHO-K1 hM1, Fluo-8 calcium fluorescence, ACh EC20; 0% = ACh EC20, 100% = maximal ACh. activation, % at 3 µM. 360,000 tested, 0.088% active; in the data active = activation above about 19%, passing the limit was not always enough
CHRM1 antagonist: human CHRM1 antagonism. 360,000 tested, 1.3% active. CHO-K1 hM1, Fluo-8 calcium fluorescence, ACh EC80 antagonist. inhibition, % at 3 µM. AID 588852;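 active = percent inhibition above its own plate's cutoff, namely the mean of that plate's compound wells plus 3 SD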;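 also: peak over basal fluorescence ratio during 140 s after agonist addition; 0% = ACh EC80 plus DMSO and 100% = DMSO alone without agonist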
ATG4B inhibitor: blocks human ATG4B protease cleavage of LC3 substrate; Q9Y4P1; ATG4B cleavage of LC3-PLA2, NBD-HPC fluorescence, 1 h; inhibition, % at 8.33 µM; 340,000 tested, 0.51% active; in the data active = inhibition above about 40%
Target sequence (Q9Y4P1 whole entry, looked up): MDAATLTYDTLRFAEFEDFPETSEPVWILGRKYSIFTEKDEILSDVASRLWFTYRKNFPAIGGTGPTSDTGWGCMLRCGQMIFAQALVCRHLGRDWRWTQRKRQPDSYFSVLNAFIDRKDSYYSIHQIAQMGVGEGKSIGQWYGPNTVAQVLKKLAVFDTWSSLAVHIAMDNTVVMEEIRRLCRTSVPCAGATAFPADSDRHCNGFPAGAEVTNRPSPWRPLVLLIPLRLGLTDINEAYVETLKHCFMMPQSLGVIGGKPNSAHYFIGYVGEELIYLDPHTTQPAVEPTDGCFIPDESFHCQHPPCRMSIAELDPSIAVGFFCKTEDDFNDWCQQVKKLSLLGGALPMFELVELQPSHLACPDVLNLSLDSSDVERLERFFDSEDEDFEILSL
M1 ag: human M1 muscarinic receptor agonism; P11229; CHO-K1 hM1, Fluo-8 calcium fluorescence, agonist mode; 0% DMSO, 100% acetylcholine EC100; activation, % at 3 µM; 360,000 tested, 0.33% active;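 active = activation above the run's mean compound activation plus 3 SD, cut at about 16% in these data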;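 also: peak over basal fluorescence ratio within a 140 s kinetic read after compound addition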
SKN-1 inh: C. elegans SKN-1 inhibition | C. elegans VP596 Pgst-4::GFP/RFP ratio, acrylamide-induced, 24 h | inhibition, % at 21.8 µM | 360,000 tested, 0.49% active | AID 624304;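 active = interference check ratio from 0.5 to 1.5 plus GFP to RFP signal ratio inhibition reaching or exceeding a fixed threshold, cut at about 30% in these data, passing the limit was not always enough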
Active calls of the source: *; i = inactive; ? = inconclusive; nt = not tested or not shown; + = active, no number. In the library only some 3.5% were active in any assay of this set; here they are far more common.

SMILES	Myeloid diff 2	M1 PAM	CHRM1 antagonist	ATG4B inhibitor	M1 ag	SKN-1 inh
CCN(CC)c1ccc(/C=C/[N+](=O)[O-])cc1	i	-8.1	53.0*	6.1	69.9*	19.7
CC[n+]1c(-c2ccccc2)c2cc(N)ccc2c2ccc(N)cc21	+	-6.0	-4.1	3.2	-8.5	86.9
COc1cc(C=NNC(=S)Nc2ccc(S(=O)(=O)N3CCCCC3)cc2)cc(OC)c1OC	i	-2.1	-2.3	nt	-2.6	11.1
CCCC[N+]12CCC(CC1)C(=C(c1ccccc1)c1ccccc1)C2	i	-25.9	99.4*	7.2	-13.6	2.8
O=C(NC(=S)N1C[C@H]2C[C@H](C1)c1cccc(=O)n1C2)c1ccc(Cl)cc1Cl	i	7.0	3.3	-18.8	0.4	-13.2
CCCC(=O)C1C(=O)NC(=O)NC1=O	i	7.5	-12.9	3.4	-1.6	1.1
CC(=O)OC1C(=O)OCC23CCC4(C)OC4C2OC2CC(OC(=O)C=CC=CC(=O)OCCC1C)C3(C)C21CO1 (stereo not given)	?	-9.9	14.4	5.8	-1.1	42.4*
CCN1C(=O)/C(=C/c2ccc(N(CC)CC)cc2OC)C(=O)NC1=S	i	0.6	0.3	-1.6	-4.3	44.8*
C=CCN1CCc2cccc3c2[C@H]1Cc1ccc(O)c(O)c1-3	i	-1.1	-5.1	-0.1	-4.3	15.1
CCC(=NCCc1c[nH]c2ccccc12)c1c(O)n(C)c(=O)n(C)c1=O	i	-14.9	26.1*	5.9	3.3	2.6
C=CCn1c(=O)c(C=Nc2cccc([N+](=O)[O-])c2)c(O)n(CCCC)c1=O	+	6.5	-9.0	0.1	-1.1	-30.5
COC(=O)C1C2CC[C@@H](CC1OC(=O)c1ccccc1)N2 (stereo not given in full)	nt	4.8	-9.6	-1.9	2.5	-0.9
Oc1ccc(Cl)c(Cl)c1Cl	i	-22.6	24.3*	-2.8	-2.0	13.6
CCCCCCC(Cl)(Cn1ccnc1)c1ccccc1 (stereo not given)	i	-24.3	33.0*	3.7	-5.7	2.7
O=C1NC(=O)N(c2cccc(Cl)c2)C(=O)/C1=C\c1ccc(Sc2nc3ccccc3[nH]2)o1	i	-12.7	9.4	23.9	23.5*	76.5
COc1ccc(N2C(=O)/C(=C/c3ccc(N(C)C)o3)C(=O)NC2=S)cc1	i	-0.5	-2.9	6.0	1.1	18.9
O=[N+]([O-])c1ccc(-[n+]2c(-c3ccccc3)cc(-c3ccccc3)cc2-c2ccccc2)cc1	i	-19.8	35.8*	7.7	-11.2	-3.8
C[C@]12CCC3C(C(=O)C[C@H]4C[C@@H](O)CC[C@]34C)C1CCC2=O (stereo not given in full)	i	10.2	-25.7	-3.3	-2.0	-3.5
CCN(CC)c1ccc(/C=C2\C(=O)NC(=S)N(c3ccc(OC)cc3OC)C2=O)o1	+	0.7	4.0	-4.0	12.9	16.3
CCOC(=O)c1cccc(C2=C(CNC(C)=O)[C@H]3CC[C@@H](C2)N3Cc2ccccc2)c1	i	-15.4	31.1*	nt	-6.6	12.4
CCCCCSc1cc(OC)c(CCNC)cc1OC	i	-20.0	36.1*	7.7	-7.7	-1.7
CC(C)c1ccc(N2C(=O)NC(=O)/C(=C\c3cnc(-c4ccccc4)nc3)C2=O)cc1	i	26.3*	3.5	-4.5	-2.5	-7.6
C/C=C(\C)C(=O)N[C@@H](c1ccccc1)[C@@H](O)C(=O)O[C@H]1C[C@@]2(O)[C@@H](OC(=O)c3ccccc3)C3[C@](C)(C(=O)[C@H](OC(C)=O)C(=C1C)C2(C)C)[C@@H](O)C[C@H]1OC[C@@]31OC(C)=O (stereo not given in full)	+	4.2	-4.8	-18.8	-5.3	13.2
CC1CN1P1(=O)OCC(C)([N+](=O)[O-])CO1 (stereo not given)	i	14.9	7.2	3.3	8.9	-36.4
CC(O)C1C=CC=CC(=O)OC2CC3OC4C5OC5(C)CCC4(COC(=O)C4OC4(C)C(O)CO1)C2(C)C31CO1 (stereo not given)	?	-6.5	8.8	-2.0	-0.3	16.3
SMILES	Myeloid diff 2	M1 PAM	CHRM1 antagonist	ATG4B inhibitor	M1 ag	SKN-1 inh
CCN(CC)c1ccc(C=C2C(=O)N(C)C(=S)N(C)C2=O)o1	i	4.0	-1.0	8.4	-1.2	38.1*
CCCn1ncc(CN2CCCC(C(=O)c3cccc(OC)c3)C2)c1C (stereo not given)	i	-33.7	93.9*	7.2	-13.6	-8.3
C/C=C(\C)C(=O)N[C@@H](c1ccccc1)[C@@H](O)C(=O)O[C@H]1C[C@@]2(O)[C@@H](OC(=O)c3ccccc3)C3[C@](C)(C(=O)[C@H](O)C(=C1C)C2(C)C)[C@@H](O)C[C@H]1OC[C@@]31OC(C)=O (stereo not given in full)	i	6.0	-11.2	-12.4	-4.5	7.0
O=C(Nc1ccccc1)NC1CC2CCC(C1)N2 (stereo not given)	i	-16.6	30.5*	-4.3	-4.9	6.0
CN1C(=O)C(=Cc2ccc(N3CCCCC3)o2)C(=O)N(C)C1=S	i	-5.2	6.6	-3.9	4.2	34.1
O=C1NC(=O)N(c2ccccc2F)C(=O)/C1=C/c1ccc(Sc2nc3ccccc3[nH]2)o1	i	-9.1	10.4	28.4	17.5*	92.2
CCCCN1C(=O)NC(=O)C2(Cc3cc(C)ccc3N(C)C2)C1=O (stereo not given)	i	-2.2	-23.6	3.7	0.8	41.0*
Cc1ccc(N2C(=O)NC(=O)/C(=C/c3cnc(-c4ccccc4)nc3)C2=O)cc1C	i	5.0	-4.5	4.3	-4.9	7.8
COc1ccccc1/C=C1\C(=O)NC(=S)N(c2ccccc2)C1=O	i	9.5	-6.1	-3.7	-4.1	12.2
COc1ccc(-n2c(O)c(C=NCc3ccc4c(c3)OCO4)c(=O)[nH]c2=O)cc1	i	7.7	-10.1	2.4	1.2	4.1
CCC[N+]12CCC(CC1)C(=C(c1ccccc1)c1ccccc1)C2	i	-25.5	98.9*	7.5	-6.8	-6.7
CCOC(=O)c1cccc(C2=C(CNC(=O)c3cccnc3)[C@H]3CC[C@@H](C2)N3Cc2ccccc2)c1	i	1.7	2.4	nt	-7.9	2.2
COc1ccccc1-c1cc(NC(C)=O)c2ncc(-c3ccccc3)n2c1	i	1.2	-7.5	nt	-1.5	-1.3
COc1ccc2c3c1OC1C(=O)CC[C@@]4(O)[C@@H](C2)N(CC2CC2)CC[C@]314 (stereo not given in full)	nt	1.7	2.2	-2.7	-2.9	10.2
CCCn1cc(CN2CCCC(C(=O)c3cccc(OC)c3)C2)c(C)n1 (stereo not given)	i	-29.8	23.7	19.1	-11.7	-7.6
CCN(CC)c1ccc(/C=C2\C(=O)NC(=S)N(C)C2=O)o1	+	-2.4	1.6	1.8	14.1	33.5
